This is a sample that favours compounds with a hit; in the whole collection about 3.4% have one here.
HIF-2a block = inhibitors of HIF-2a | 786-0 RCC cells HIF-2a reporter, luciferase luminescence, overnight | inhibition, % at 18.8 µM | hit rate 0.72% among 360,000;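 active = inhibition of the luminescence signal of 40% or more relative to plate controls, in a single-dose primary screen at 18.75 µM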
TWEAK Fn14 block = inhibitors of TWEAK-Fn14 interaction signaling. inhibition, % at 10 µM. TWEAK-stimulated Fn14 reporter cells, luciferase luminescence, 8 h. AID 1159606. hit rate 2% among 360,000; in the data active = inhibition above about 50%
MITF TRPM1 inh = reduces MITF-dependent TRPM1 promoter luciferase signal | inhibition, % at 12.5 µM | hit rate 0.83% among 330,000 | SK-MEL-5 TRPM1 promoter luciferase, 24 h;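 active = mean inhibition across replicates of 60% or more, whatever share of single replicates reaches that level; inconclusive = some that reach 60%, reason not given; inactive = mean inhibition across replicates below 60%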
TROY NFkB inh = TROY signaling inhibition. Q293 LMP1-TROYcd NF-kB luciferase reporter, 4 h. inhibition, % at 10 µM. hit rate 0.98% among 360,000. AID 1347056;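 active = compounds whose plate-normalised and pattern-corrected inhibition of the luciferase reporter signal at the single screening dose is 50% or more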
EBV LMP1 NFkB = reduces LMP1-driven NF-kappaB luciferase signal. LMP1-induced NF-kappaB luciferase reporter cells, luminescence. inhibition, % at 12.5 µM. hit rate 0.69% among 350,000. AID 504558; in the data active = inhibition above about 41%; inconclusive = no clear call, values can overlap the other calls;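 note: 0% = neutral control wells and 100% = reference inhibitor control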
Shn3 3UTR inh = Schnurri-3 reporter inhibition in Clone20 osteoblasts | Clone20 osteoblast Shn3 3'UTR firefly luciferase, 24 h | hit rate 0.52% among 360,000 | AID 588674 | inhibition, % at 12.5 µM;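 active = mean inhibition of at least 75% with every replicate also reaching 75%; inconclusive = mean inhibition at least 75% but some replicate below; inactive = mean inhibition below 75%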;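 note: 0% = median of neutral control wells and 100% = pilot-screen positive control compound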
* marks the source's active call; other numbers are inactive results; ? = inconclusive; . = no result given.

SMILES	HIF-2a block	TWEAK Fn14 block	MITF TRPM1 inh	TROY NFkB inh	EBV LMP1 NFkB	Shn3 3UTR inh
Cc1ccc(C(=O)Nc2ccccc2C(=O)N2CCCC2)cc1[N+](=O)[O-]	0.5	100.1*	-3.1	90.4*	-3.7	13.6
Cc1ccc(-c2nc(C=Nc3ccc(O)cc3)c(O)o2)cc1	-72.6	64.0*	-15.4	-15.5	-50.9	2.9
CCN(CC)C(=O)c1cccc(-c2csc(C(C)(O)c3cccc(F)c3)n2)c1 (stereo not drawn)	16.0	53.0*	.	38.4	.	56.2
Cc1ccc(N2CC3=C(C2=O)C(c2ccccc2)NC(=O)N3C)cc1 (stereo not drawn)	3.3	2.4	5.1	5.5	-5.5	-0.5
COc1ccc(C(=O)NC2CCN(CC(=O)Nc3cccc(OC)c3)CC2)cc1	3.6	11.8	13.6	-8.9	-5.0	7.6
CCN(CC)CCn1nc2c3c(cccc3c1=O)-c1ccccc1-2	13.1	-95.8	70.4*	-86.9	-6.3	47.7
Cc1ccc(C(=O)CSc2nnc3c4ccccc4nc(C(C)(C)C)n23)cc1	-4.4	13.1	-3.4	51.9*	-10.4	1.1
Cc1csc(NC(=O)c2cccnc2)n1	-113.9	82.6*	-12.6	-18.5	-5.6	-30.0
NC1=C(Br)C(=O)c2ncccc2C1=O	82.5*	102.8*	94.1*	68.2*	69.6*	97.4*
Cc1cccc(N(Cc2ccccc2)C(=O)CCl)c1	31.4	40.6	39.9	-10.8	1.6	25.0
[N-]=[N+]=CC(=O)C(c1ccccc1)(c1ccccc1)c1ccccc1	14.2	-1.9	-14.5	-0.7	-8.6	-6.8
CCCCNC(=O)Cn1cnc2c(cnn2-c2ccc(C)cc2)c1=O	20.6	18.2	1.9	2.4	-7.2	-67.2
Cc1cc(NC(c2ccc(Cl)cc2)c2ccc3cccnc3c2O)no1 (stereo not drawn)	14.3	-31.1	77.6*	15.0	69.6*	88.7*
Cc1ccccc1[C@H](NC1c2ccccc2C=Cc2ccccc21)P(=O)(c1ccccc1)c1ccccc1	-16.9	22.1	.	4.7	.	.
Cc1ccc(-c2nn3c(C)nnc3c3ccccc23)cc1S(=O)(=O)NC(C)c1ccccc1 (stereo not drawn)	16.8	57.9*	3.6	-8.3	3.8	14.3
COc1cccc(-c2cnc(C(O)c3ccc(C)cc3)[nH]2)c1 (stereo not drawn)	-84.2	3.1	.	-35.3	.	-0.3
CN1C(=O)C(=O)/C(=C(/O)c2ccc(Br)cc2)C1c1ccc(Cl)cc1 (stereo not drawn)	9.3	94.8*	-6.5	-9.8	3.6	15.6
O=C(NC(=S)Nc1ccc2c(c1)OCCO2)c1ccco1	-199.5	24.0	-82.4	-21.5	-4.0	-89.7
COc1ccc(NC(=O)CSc2cc(C)nc3c(-c4ccccc4)cnn23)cc1	-6.5	21.8	5.8	55.8*	-1.4	-4.3
COc1ccc(NS(=O)(=O)c2ccc(N3CCOCC3)c(NC(=O)C(C)C)c2)cc1	9.2	12.4	7.5	3.1	-3.0	66.3
Cc1ccc(NC(=S)NCc2ccccn2)cc1	-111.9	2.4	-6.6	-23.6	-3.9	-11.8
Cc1ccc(/C=C/C(=O)c2c(C)cc(C)[nH]c2=O)cc1	27.0	86.0*	44.5	37.4	32.2	-58.5
COC(=O)C1CCCCN1C(=O)c1cc(COc2cccc3cnccc23)on1 (stereo not drawn)	14.7	42.0	5.5	27.7	26.8	79.3
O=c1c2cnn(-c3ccccc3)c2nc(-c2cccs2)n1-c1ccc(Cl)cc1	-12.7	31.1	-2.4	6.8	43.9*	-7.6
CC[C@H](C)Cc1cn([C@@H](CCCN=C(NC(=O)OC(C)(C)C)NC(=O)OC(C)(C)C)C(=O)NCCCCCCCCCCC(=O)N2CCN(C(=O)OC(C)(C)C)CC2)nn1	1.2	59.9*	16.4	81.0*	3.2	29.2
CC(OC(=O)/C=C/c1cccs1)C(=O)Nc1ccc(S(N)(=O)=O)cc1 (stereo not drawn)	7.4	4.7	5.1	-5.4	-2.4	.
COC(=O)c1c(C)[nH]c(C(=O)/C=C/c2ccccc2Cl)c1C	-353.0	89.5*	-54.4	-18.8	-25.8	-110.1
CCOC(=O)C(C(C)=O)c1c(Br)c(O)c(O)c2c(C(=O)c3ccc(C)cc3)coc12 (stereo not drawn)	36.4	75.5*	48.6	10.6	-5.7	64.6
